Assay results reported in PubChem BioAssay (NCATS).
Values joined by “and” are separate entries in the source; they are usually repeats but may differ in a detail not shown here. Equal entries are not always repeated. Records with an inconclusive call do not appear. Active and inactive are the calls of the source. Unless noted, the call rests on the fitted dose curve; in most records, active means well fitted curve in either direction with a large enough effect (not every such curve was filed as active); inconclusive means small, poorly fitted or top-dose-only effect, or another doubt; inactive means flat fitted curve, though single readings scatter.

Experiments:
[1] = AP1 Signaling Pathway (AID 357); further: on the % scale 0 is the no-effect control and ±100 the full control effect
How it was run: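 AP-1-bla ME-180 cells with beta-lactamase reporter under AP-1 response element, stimulated with EC50 EGF; compounds titrated, 5 hours at 37 degrees Celsius. CCF4 read at 460/530 nm ratio; positive and negative modulators judged by AC50.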

[2] = Cell Viability - BJ (AID 421; calls by dose curve;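 further: potency means the concentration at half of the fitted maximal effect; cells exposed to compound for 40 hours at 37 °C before readout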); details: BJ fibroblast viability, qHTS
How it was run: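 Cytotoxicity in human BJ foreskin fibroblasts is scored as loss of cellular ATP after a 40-hour exposure, measured by luciferase luminescence. Controls are DMSO and 100 uM tamoxifen.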

[3] = Cell Viability - Jurkat (AID 426;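 active means dose-dependent loss of cell ATP signal giving a full or clear fitted curve, ranked by lower potency value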; further: potency means the concentration at half of the fitted maximal effect); details: qHTS
How it was run: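 Jurkat (clone E6-1, human T-cell leukemia) cells, 5000/well in complete medium, were exposed to compound for 40 hr at 37 °C. Viability was read as intracellular ATP by CellTiter-Glo luminescence; AC50 came from Hill fits of concentration-response data.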

[4] = Cell Viability - Hek293 (AID 427;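 active means compounds whose dose-response curve shows a full or clear partial loss of cell viability, called from curve shape rather than a numeric limit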;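 further: potency means the concentration at half of the fitted maximal effect; cells exposed to compound for 40 hours at 37 °C before reading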); details: qHTS
How it was run: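 qHTS, human embryonic kidney (adenovirus-transformed) cells; 40 hr cpd, 37 °C; CellTiter-Glo ATP luminescence. Norm: DMSO = 0, 100 uM tamoxifen = 100% inhibition. Hill-fit AC50.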

[5] = Cell Viability - HepG2 (AID 433; calls by dose curve;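 further: potency means the concentration at half of the fitted maximal effect; potency for ATP loss meaning cytotoxicity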); details: qHTS
How it was run: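 HepG2 hepatocellular carcinoma cells (1500/well) were treated with compounds for 40 h at 37 °C in complete medium; intracellular ATP was read by CellTiter-Glo luminescence. Data were normalized to DMSO and 100 uM tamoxifen, and AC50 came from Hill fits.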

[6] = Cell Viability - MRC5 (AID 434; calls by dose curve;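 further: potency means the concentration at half of the fitted maximal effect; potency reflects cytotoxicity seen as loss of intracellular ATP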); details: MRC5 lung fibroblast viability, qHTS
How it was run: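 MRC5 normal human lung fibroblasts, 1500 cells/well, exposed to compound for 40 hr at 37 C. Cellular ATP was read by CellTiter-Glo luminescence; data normalized to DMSO and 100 uM tamoxifen, with AC50 from Hill fits.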

[7] = Cell Viability - SK-N-SH (AID 435; calls by dose curve;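 further: potency means the concentration at half of the fitted maximal effect; compound exposure lasted 40 h at 37 °C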); details: SK-N-SH neuroblastoma cell viability qHTS
How it was run: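 SK-N-SH human neuroblastoma cells (1500/well) were exposed to compounds in complete medium for 40 h at 37 °C, and intracellular ATP was then measured by CellTiter-Glo luminescence. AC50 was taken from Hill fits, normalized to DMSO and 100 uM tamoxifen.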

[8] = NFAT Signaling Pathway (AID 444); details: Jurkat NFAT-bla M1, carbachol, beta-lactamase ratio, 5 h;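 further: carbachol stimulus at about its EC50 of 1 µM final; on the % scale 0 is the no-effect control and ±100 the full control effect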
How it was run: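 Jurkat cells with NFAT-driven β-lactamase reporter and co-expressed M1 receptor, stimulated with carbachol (final 1 uM, ~EC50), compound titration, 5 h at 37 °C. CCF4 loaded 1 h at RT; 460/530 nm ratio gave %activity and AC50.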

[9] = Stat Signaling Pathway (AID 446);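 further: ME-180 cervical cancer cells given 40 pM IL-6 alongside compound; SIE-controlled beta-lactamase reporter measured as 460/530 nm FRET emission ratio; on the % scale 0 is the no-effect control and ±100 the full control effect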
How it was run: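 Screening format detects activators and inhibitors alike: ME-180 SIE-bla cells stimulated at 40 pM IL-6 for 5 hrs with compound, then dual-emission beta-lactamase read at 405 nm excitation.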

[10] = target: Glucocorticoid receptor (Homo sapiens) (UniProt P04150); experiment: GR-GFP Redistribution (AID 450;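 active means compounds whose dose series gives a full or clear partial fitted curve of increased nuclear translocation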; further: potency means the concentration at half of the fitted maximal effect); details: U2OS GR-GFP nuclear translocation, laser cytometry, 2 h
[11] = target: Glucocorticoid receptor (Homo sapiens) (UniProt P04150); experiment: GR-EFC Redistribution (AID 451; calls by dose curve; further: potency means the concentration at half of the fitted maximal effect); details: CHO-K1 GR-EFC translocation, beta-gal luminescence, 2 h
How it was run: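 CHO-K1 cells expressing nuclear EA and GR-ED fragments of b-gal; compounds titrated up to 46 uM final, 2 h at 37 C. GR nuclear translocation read as complemented b-gal luminescence after 1 h RT detection.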

[12] = target: Mitogen-activated protein kinase 10 (Mus musculus) (UniProt Q61831); experiment: JNK3 AlphaScreen Assay (AID 530);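 further: kinase came from lysate of stimulated human HepG2 cells; signal reports phosphorylation of biotinylated GST-cJun 1-79 at Ser73 with 10 µM ATP; on the % scale 0 is the no-effect control and ±100 the full control effect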
How it was run: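 qHTS format: compounds tested as titrations against IL-1beta/TNF-alpha-activated HepG2 lysate JNK3 with biotin-GST-cJun substrate and 10 uM ATP at room temperature. Loss of anti-phospho-cJun AlphaScreen signal indicates inhibition.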

[13] = Cell Viability - N2a (AID 540; active means well fitted curve in the direction sought with a large enough effect; an effect the other way counts as inactive or inconclusive;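 further: plate controls were DMSO alone for no effect and tamoxifen control for full effect; nearly all actives have a fitted effect of over 45% in size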); details: N2a mouse neuroblastoma cell viability; activity change, negative = cytotoxicity: at 92.2 µM (top of the series)
How it was run: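 Mouse neuroblastoma N2a cells (1500/well) were preincubated 5 hr at 37 °C, then exposed to compounds for 40 hr at 37 °C in complete medium. Viability was read as intracellular ATP by CellTiter-Glo luminescence; AC50 from Hill fits.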

[14] = Cell Viability - NIH 3T3 (AID 541; active means well fitted curve in the direction sought with a large enough effect; an effect the other way counts as inactive or inconclusive; further: nearly all actives have a fitted effect of over 25% in size; further: potency means the concentration at half of the fitted maximal effect;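 on activity change, negative = cytotoxicity: plate controls were DMSO alone for no effect and tamoxifen positive control for full effect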); details: NIH 3T3 cell viability, qHTS; activity change, negative = cytotoxicity: at 92.2 µM (top of the series)
How it was run: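 NIH 3T3 mouse embryo fibroblasts (1000 cells/well) were plated in complete medium and treated with compound for 40 hr at 37 °C. Viability was read as intracellular ATP by CellTiter-Glo luminescence; AC50 values came from Hill-equation fits of concentration-response data.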

[15] = Cell Viability - HUV-EC-C (AID 542; active means well fitted curve in the direction sought with a large enough effect; an effect the other way counts as inactive or inconclusive; further: on the % scale 0 is the no-effect control and ±100 the full control effect; nearly all actives have a fitted effect of over 35% in size)
How it was run: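 HUV-EC-C normal human vascular endothelial cells, 1000 cells/well, pre-incubated 5 hr at 37 °C, then exposed to compounds for 40 hr at 37 °C in complete medium. Viability measured as intracellular ATP by CellTiter-Glo luminescence; AC50 from Hill fits.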

[16] = Cell Viability - H-4-II-E (AID 543; active means well fitted curve in the direction sought with a large enough effect; an effect the other way counts as inactive or inconclusive; further: nearly all actives have a fitted effect of over 35% in size; further: potency means the concentration at half of the fitted maximal effect)
How it was run: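 Rat hepatoma H-4-II-E cells (1500/well) were plated, incubated 5 hr at 37 °C, then exposed to compounds for 40 hr at 37 °C. Cellular ATP was read by CellTiter-Glo luminescence; AC50 came from Hill-equation fits of concentration-response data.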

[17] = Cell Viability - SH-SY5Y (AID 544; active means well fitted curve in the direction sought with a large enough effect; an effect the other way counts as inactive or inconclusive; further: nearly all actives have a fitted effect of over 55% in size; further: potency means the concentration at half of the fitted maximal effect;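 on viability change, negative = cytotoxic: 0% = DMSO alone and -100% = 100 µM tamoxifen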); details: SH-SY5Y neuroblastoma cell viability; viability change, negative = cytotoxic: at 92.2 µM (top of the series)
How it was run: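 Human neuroblastoma SH-SY5Y cells (1500/well) in complete medium were exposed to compounds for 40 hr at 37 °C; intracellular ATP was then quantified by CellTiter-Glo luminescence after 20 min at room temperature. AC50 came from Hill-equation concentration-response fits.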

[18] = Cell Viability - Renal Proximal Tubule (AID 545; active means well fitted curve in the direction sought with a large enough effect; an effect the other way counts as inactive or inconclusive;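 further: 0% = DMSO only and -100% = 100 µM tamoxifen; nearly all actives have a fitted effect of over 40% in size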)
How it was run: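 Primary rat renal proximal tubule cells (1000/well) were treated with compounds for 40 hr at 37 °C in complete medium. Intracellular ATP was measured by CellTiter-Glo luminescence, and AC50 values came from Hill-equation fits of concentration-response data.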

[19] = target: Cytochrome P450 1A2 (Homo sapiens) (UniProt P05177); experiment: p450-cyp1a2 (AID 410; calls by dose curve; further: potency means the concentration at half of the fitted maximal effect;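 on activity change, negative = inhibition: -100% = full effect of reference inhibitor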)
How it was run: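 Human CYP1A2 (20nM) demethylated Luciferin-ME at its Km (100uM) in 100mM KPO4. After 10 min compound preincubation, NADPH regeneration ran the reaction 60 min at room temperature. Luciferin was read by luminescence, normalized to 57 uM furafylline.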

Sequence of Cytochrome P450 1A2 (Homo sapiens) (P05177 whole entry, looked up): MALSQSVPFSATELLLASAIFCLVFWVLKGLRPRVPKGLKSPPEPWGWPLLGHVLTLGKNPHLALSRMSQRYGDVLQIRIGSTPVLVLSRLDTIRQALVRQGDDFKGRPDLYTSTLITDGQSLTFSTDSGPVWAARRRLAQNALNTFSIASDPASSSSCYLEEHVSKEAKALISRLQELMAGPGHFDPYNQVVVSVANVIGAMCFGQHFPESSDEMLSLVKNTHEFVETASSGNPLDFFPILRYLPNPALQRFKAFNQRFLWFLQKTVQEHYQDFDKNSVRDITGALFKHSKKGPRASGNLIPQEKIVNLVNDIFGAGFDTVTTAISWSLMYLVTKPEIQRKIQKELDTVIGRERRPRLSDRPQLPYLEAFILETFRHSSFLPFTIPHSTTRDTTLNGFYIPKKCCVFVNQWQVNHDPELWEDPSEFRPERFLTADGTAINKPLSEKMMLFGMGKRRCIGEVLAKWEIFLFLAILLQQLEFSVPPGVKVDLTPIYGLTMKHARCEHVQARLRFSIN
Sequence of Glucocorticoid receptor (Homo sapiens) (P04150 whole entry, looked up, the tested form may be a part): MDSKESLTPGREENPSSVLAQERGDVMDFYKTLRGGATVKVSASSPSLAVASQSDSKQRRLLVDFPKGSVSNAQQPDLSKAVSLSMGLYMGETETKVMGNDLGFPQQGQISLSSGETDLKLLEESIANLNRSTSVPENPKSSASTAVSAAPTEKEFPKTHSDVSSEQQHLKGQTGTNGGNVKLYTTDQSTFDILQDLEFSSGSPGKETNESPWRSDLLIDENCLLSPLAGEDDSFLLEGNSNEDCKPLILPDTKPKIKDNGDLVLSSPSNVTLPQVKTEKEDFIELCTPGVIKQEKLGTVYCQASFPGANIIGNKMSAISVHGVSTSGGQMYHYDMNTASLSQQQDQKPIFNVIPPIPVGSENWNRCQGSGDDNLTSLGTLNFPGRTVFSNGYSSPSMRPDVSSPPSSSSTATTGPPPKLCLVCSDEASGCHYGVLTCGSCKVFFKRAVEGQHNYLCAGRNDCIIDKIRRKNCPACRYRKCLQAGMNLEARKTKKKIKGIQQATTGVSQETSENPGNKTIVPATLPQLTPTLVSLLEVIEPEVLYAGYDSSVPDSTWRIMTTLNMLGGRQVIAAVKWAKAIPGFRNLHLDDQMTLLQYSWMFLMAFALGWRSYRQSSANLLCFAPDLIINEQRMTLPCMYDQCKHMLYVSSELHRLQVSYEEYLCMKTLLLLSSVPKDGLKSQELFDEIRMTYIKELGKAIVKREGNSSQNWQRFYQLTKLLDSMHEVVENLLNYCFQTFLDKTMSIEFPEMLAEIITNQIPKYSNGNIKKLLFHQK

NS(=O)(=O)c1cc2c(cc1Cl)NCNS2(=O)=O
inactive: outcome [1] | Potency [2] > 92 µM | Potency [3] > 92 µM | Potency [4] > 92 µM | Potency [5] > 92 µM | Potency [6] > 92 µM | Potency [7] > 92 µM | activity change, negative = inhibition ([8]; at 17.2 µM (top of the series)) 3.92% and 9.7% | activity change, negative = inhibition ([8]; at 38 µM (top of the series)) 0.292% | outcome [9] | Potency [10] > 46 µM and > 20.6 µM | Potency [11] > 46 µM and > 20.6 µM | outcome [12] | activity change, negative = cytotoxicity [13] -6.72% | Potency [14] | outcome [15] | Potency [16] | Potency [17] | Potency [18]

NCCc1cnc[nH]1
inactive: outcome [1] | activity change, negative = inhibition ([8]; at 38 µM (top of the series)) 2.96% | outcome [9] | Potency [10] > 46 µM | Potency [11] > 46 µM | outcome [12]

Cc1cc(C(C)(C)C)c(O)c(C)c1CC1=NCCN1
inactive: outcome [1] | Potency [19] | outcome [9] | Potency [10] > 46 µM and > 20.6 µM | Potency [11] > 46 µM and > 20.6 µM | outcome [12]

CN1CCN2c3ccccc3Cc3ccccc3C2C1 (stereo unspecified)
inactive: outcome [1] | outcome [9] | Potency [10] > 20.6 µM

CCC1(c2ccccc2)C(=O)NCNC1=O
inactive: Potency [19] | Potency [2] > 92 µM | Potency [3] > 92 µM | Potency [4] > 92 µM | Potency [5] > 92 µM | Potency [6] > 92 µM | Potency [7] > 92 µM | activity change, negative = inhibition ([8]; at 17.2 µM (top of the series)) -2.38% and -28.2% | activity change, negative = inhibition ([8]; at 38 µM (top of the series)) 0.117% | outcome [9] | Potency [10] > 46 µM and > 20.6 µM | Potency [11] > 46 µM and > 20.6 µM | outcome [12] | activity change, negative = cytotoxicity [13] -14.7% | Potency [14] | outcome [15] | Potency [16] | Potency [17] | Potency [18]

COc1nc(C)nc(Cl)c1NC1=NCCN1
inactive: outcome [1] | Potency [19] | activity change, negative = inhibition ([8]; at 17.2 µM (top of the series)) -14.9% | activity change, negative = inhibition ([8]; at 38 µM (top of the series)) 10.4% | outcome [9] | Potency [10] > 46 µM and > 20.6 µM | Potency [11] > 46 µM and > 20.6 µM | outcome [12]

CN(C)CCOC(c1ccccc1)c1ccccc1
inactive: outcome [1] | outcome [9] | outcome [12]

NC(=O)OCC(COC(N)=O)c1ccccc1
inactive: Potency [19] | activity change, negative = inhibition ([8]; at 17.2 µM (top of the series)) 3.58% | activity change, negative = inhibition ([8]; at 38 µM (top of the series)) 8.56% | outcome [9] | Potency [10] > 46 µM and > 20.6 µM | Potency [11] > 46 µM | outcome [12]

COc1ccc2c(c1)c(CC(=O)O)c(C)n2C(=O)c1ccc(Cl)cc1
active: Potency [19] 10 µM
inactive: outcome [1] | Potency [2] > 92 µM | Potency [3] > 92 µM | Potency [4] > 92 µM | Potency [5] > 92 µM | Potency [6] > 92 µM | Potency [7] > 92 µM | activity change, negative = inhibition ([8]; at 17.2 µM (top of the series)) -5.62% and 13.9% | activity change, negative = inhibition ([8]; at 38 µM (top of the series)) 8.92% | outcome [9] | Potency [10] > 46 µM and > 20.6 µM | Potency [11] > 46 µM and > 20.6 µM | outcome [12] | activity change, negative = cytotoxicity [13] 0.758% | Potency [14] | outcome [15] | Potency [16] | Potency [17] | Potency [18]

COc1ccc(C2CNC(=O)C2)cc1OC1CCCC1 (stereo unspecified)
inactive: outcome [1] | activity change, negative = inhibition ([8]; at 17.2 µM (top of the series)) -22.4% | outcome [9] | Potency [10] > 20.6 µM

CC(C)C(=O)Nc1ccc([N+](=O)[O-])c(C(F)(F)F)c1
active: Potency [19] 2 µM and 316 nM | activity change, negative = cytotoxicity [13] -119% | Potency [16] 39.8 µM
inactive: Potency [3] > 92 µM | Potency [4] 53.5 µM | Potency [5] > 92 µM | Potency [6] > 92 µM | activity change, negative = inhibition ([8]; at 17.2 µM (top of the series)) -0.457% | activity change, negative = inhibition ([8]; at 38 µM (top of the series)) 9.16% | outcome [9] | outcome [12] | outcome [15] | Potency [17] | Potency [18]

O=c1[nH]cc(F)c(=O)[nH]1
inactive: Potency [19] | Potency [2] > 92 µM | Potency [3] > 92 µM | Potency [4] > 92 µM | Potency [5] > 92 µM | Potency [6] > 92 µM | Potency [7] 9.55 µM | activity change, negative = inhibition ([8]; at 38 µM (top of the series)) 18.8% | outcome [9] | Potency [10] > 46 µM | Potency [11] > 46 µM | outcome [12] | activity change, negative = cytotoxicity [13] -18.1% | outcome [15]
active: Potency [14] 0.316 µM | Potency [16] 0.631 µM | Potency [17] 15.8 µM
